The panel holds about 83,000 compounds, 20% with a hit somewhere; the sample as a whole holds those more often.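 48-hour exposure, single concentration, 96-well plates; percent growth endpoint where 0 means no net growth. Active: below 10.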 Values without a mark were called inactive. Active and inactive are the calls of the source.
What was measured:
Experiment in all cases: NCI-60 one-dose screen, 48 h (100 = growth as untreated, 0 = no growth, -100 = all killed)
Settings in all cases: 10 µM unless noted
[1] = tested on: SR leukemia
[2] = tested on: RPMI-8226 leukemia
[3] = tested on: OVCAR-8 ovarian
[4] = tested on: OVCAR-5 ovarian
[5] = tested on: OVCAR-4 ovarian
[6] = tested on: SK-OV-3 ovarian
[7] = tested on: IGROV1 ovarian
[8] = tested on: OVCAR-3 ovarian
[9] = tested on: NCI/ADR-RES ovarian
[10] = tested on: T-47D breast
[11] = tested on: SW-620 colon
[12] = tested on: MCF7 breast
[13] = tested on: HCT-116 colon
[14] = tested on: HCC-2998 colon
[15] = tested on: KM12 colon
[16] = tested on: HS 578T breast
[17] = tested on: BT-549 breast
[18] = tested on: MDA-MB-435 melanoma

| SMILES | growth [1] | growth [2] | growth [3] | growth [4] | growth [5] | growth [6] | growth [7] | growth [8] | growth [9] | growth [10] | growth [11] | growth [12] | growth [13] | growth [14] | growth [15] | growth [16] | growth [17] | growth [18] |
| --- | --- | --- | --- | --- | --- | --- | --- | --- | --- | --- | --- | --- | --- | --- | --- | --- | --- | --- |
| Cc1ccc(-c2cn3cc([N+](=O)[O-])ccc3n2)cc1 | 75.5% | 72.6% | 76.7% | 109% | 78.1% | 102% | 71% | 101% | 83.4% | 46.6% | 100% | 34.8% | 70.3% | 88% | 91.4% | – | – | – |
| O=C(O)c1ccc2nc(-c3ccc(OCCCCCOc4ccc(-c5nc6ccc(C(=O)O)cc6[nH]5)cc4)cc3)[nH]c2c1 | 120% | 123% | 49% | 9.11% (active) | 82.6% | 48.8% | 109% | – | 33.1% | 51.2% | 57.1% | 82.3% | 88.6% | 16.4% | 98.6% | 82.7% | 130% | 189% |
| Nc1nc(Cl)cc(NCc2ccc(CNc3cc(Cl)nc(N)n3)cc2)n1 | 139% | 103% | 89.6% | 82.5% | 59.7% | 92.5% | -31% (active) | – | 103% | 69.2% | 87.4% | 103% | 83.3% | 101% | 99% | 100% | 72.6% | 106% |
| COc1ccc(-c2nn(-c3ccc(NC(=O)Nc4cc(C(F)(F)F)cc(C(F)(F)F)c4)cc3)cc2-c2ccncc2)cc1Cl | 1.23% (active) | -29.3% (active) | 12.9% | 17.7% | 47% | 22.9% | 26.3% | 3.27% (active) | 14% | – | 19.5% | 15.5% | 2.45% (active) | 12.3% | 7.63% (active) | – | 17.5% | 8.04% (active) |
| Fc1ccc(/C=N/n2c(-c3cc(Cl)cc(Cl)c3Cl)nn(CNc3ccc(Cl)nn3)c2=S)cc1 | 79.7% | 82.4% | 95.7% | 89.9% | 91.8% | 90.2% | 96.3% | – | 86.7% | 86% | 112% | 98.9% | 78.1% | 107% | 97.3% | 108% | 114% | 97.9% |
| C=C(C)[C@@H]1C/C=C(\COC(=O)[C@H](OC(C)=O)C(NC(=O)c2ccccc2)c2ccccc2)CC[C@H]2O[C@]2(C)CC/C=C(\C)CC1 (some centres not stated) | 3.12% [5 µM] (active) | -6.61% [5 µM] (active) | 86.7% [5 µM] | 88.7% [5 µM] | 62.3% [5 µM] | 87.7% [5 µM] | 45.9% [5 µM] | – | 62.9% [5 µM] | 68.7% [5 µM] | 94.8% [5 µM] | 38.2% [5 µM] | 42.7% [5 µM] | 75.5% [5 µM] | 69.1% [5 µM] | 79.5% [5 µM] | 68.5% [5 µM] | 67% [5 µM] |
| S=c1n(CNc2ccc(Cl)nn2)nc(-c2cc(Cl)cc(Cl)c2Cl)n1/N=C/c1ccc(Cl)cc1 | 32.5% | 61.2% | 114% | 100% | 87.5% | 107% | 76.2% | – | 87.4% | 101% | 103% | 87.4% | 83.8% | 88.6% | 97.1% | 108% | 106% | 89.3% |
| COc1ccc(C2=NN(C(=O)COc3ccc(Cl)cc3)C(O)(c3cc(F)c(Cl)cc3Cl)C2)cc1OC (configuration not stated) | -35.1% (active) | -74.8% (active) | 5.4% (active) | 82.8% | 21.8% | 93.6% | -50.6% (active) | – | 19.9% | -51.1% (active) | -84.8% (active) | 7.79% (active) | -69.1% (active) | 78.4% | 60.4% | 22% | -76% (active) | 8.66% (active) |
| COc1cc(NC(C)CCCN2C(=O)c3ccccc3C2=O)c2nc(C)ccc2c1OC (configuration not stated) | 36.7% | 70.1% | 88.2% | 100% | 69.4% | 106% | 129% | – | 83.3% | 95.1% | 97.3% | 90.6% | 85.4% | 95.4% | 107% | 113% | 103% | 111% |
| O=C1OC(=O)C2C3CC(c4ccccc43)C12 (configuration not stated) | 104% | 99.7% | 92.4% | 85.5% | 112% | 95.8% | 109% | 125% | 112% | 103% | 101% | 97.7% | 89.2% | 106% | 105% | – | – | 104% |
| COc1ccccc1S(=O)(=O)Nc1ccc2c3c(cc(-c4ccoc4)nc13)C(=O)N2C | 59.2% | 15.5% | 70.5% | 76.3% | 55.1% | 59.3% | 62% | 74% | 55.1% | – | 71.3% | 35.5% | 63% | 74.7% | 58.1% | – | 78.7% | – |
| CC(C)Cn1cnc2c3ccccc3nc(NCn3nc(-c4cc(Cl)cc(Cl)c4Cl)oc3=S)c21 | 25.5% | 74.8% | 98.4% | 88.3% | 88.2% | 109% | 51% | – | 66.4% | 94.4% | 117% | 96.2% | 79.3% | 97.4% | 99.7% | 116% | 97.5% | 91.4% |
| CCOC(=O)C1CN(Cc2ccccc2)C(=O)C1=O (configuration not stated) | 27% | 95.6% | 107% | 95.2% | 91.9% | 107% | 109% | 105% | 109% | – | 95% | 100% | 92.9% | 118% | 108% | – | – | 98.6% |
| COc1cc(C(=O)N2CCN(C(=O)c3cc(OC)c(OCc4ccccc4)cc3N)CC2)c(N)cc1OCc1ccccc1 | 81.2% | 179% | 106% | 103% | 103% | 111% | 106% | – | 98.7% | 114% | 119% | 89.5% | 104% | 102% | 109% | 109% | 101% | 127% |
| CN1CCN(Cn2nc(-c3cc(F)c(Cl)cc3Cl)n(/N=C/c3ccc(N(C)C)cc3)c2=S)CC1 | 43.8% | 80.9% | 90.8% | 106% | 106% | 77.4% | 57.8% | – | 65.9% | 93.7% | 70.5% | 112% | 82.1% | 98% | 88.8% | 63.5% | 67.1% | -7.65% (active) |
| Nc1ncnc2c1ccn2-c1cccc(NC(=O)c2cccc(C(F)(F)F)c2)c1 | 54.6% | 52.9% | 78% | 81.4% | 68.7% | 93.3% | 87.5% | 80% | 78.4% | – | 90.2% | 58.6% | 68.5% | 98.6% | 54% | – | 89.9% | 59% |
| Nc1nc(Cl)cc(NCCCCNc2cc(Cl)nc(N)n2)n1 | 98.9% | 96.4% | 99.5% | 94.9% | 104% | 113% | -19.9% (active) | – | 107% | 108% | 112% | 109% | 102% | 103% | 113% | 126% | 99.9% | 124% |
| S=c1ssnc1-c1ccccn1 | -25.5% (active) | 10.2% | 54.9% | 70.1% | 56.1% | 67.8% | 15.2% | – | 48.4% | 27.1% | 5.79% (active) | 27.4% | 6.31% (active) | 50.8% | 32.8% | -7.73% (active) | 49.5% | 36% |
